Records with an inconclusive call do not appear. A call without a number means that no potency is given here. Active and inactive are the calls of the source. The call rests on the fitted dose curve; in most records, active means well fitted curve in the direction sought with a large enough effect; inconclusive means small, poorly fitted or top-dose-only effect, or another doubt; inactive means no such curve, though single readings can be large; an effect the other way counts as inactive or inconclusive.
Legend:
[1] = biological target: ATP-dependent 6-phosphofructokinase (Trypanosoma brucei brucei) (UniProt O15648); test: qHTS Assay to Find Inhibitors of T. brucei phosphofructokinase: hit validation (AID 492961)
ATP-dependent 6-phosphofructokinase (Trypanosoma brucei brucei), sequence (O15648 whole entry, looked up): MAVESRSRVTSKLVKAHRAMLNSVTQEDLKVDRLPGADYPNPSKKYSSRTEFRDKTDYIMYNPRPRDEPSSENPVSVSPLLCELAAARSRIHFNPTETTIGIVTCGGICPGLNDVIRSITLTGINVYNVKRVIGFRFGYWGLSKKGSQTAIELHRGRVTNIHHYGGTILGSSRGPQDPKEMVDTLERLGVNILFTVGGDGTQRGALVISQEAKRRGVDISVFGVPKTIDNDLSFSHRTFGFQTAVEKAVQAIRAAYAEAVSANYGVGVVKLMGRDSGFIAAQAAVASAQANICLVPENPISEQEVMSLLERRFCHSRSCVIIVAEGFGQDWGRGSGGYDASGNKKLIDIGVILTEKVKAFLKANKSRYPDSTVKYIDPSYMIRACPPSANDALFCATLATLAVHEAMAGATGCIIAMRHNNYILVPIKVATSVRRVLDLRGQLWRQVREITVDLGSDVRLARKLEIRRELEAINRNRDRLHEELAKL
Method in brief: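 Luminescence from ADP-Glo reports ADP generated as T. brucei PFK (1.25 nM) phosphorylates 0.5 mM fructose-6-phosphate using 0.1 mM ATP. Reactions ran 45 min at room temperature, pH 8.0.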

[2] = biological target: Ubiquitin carboxyl-terminal hydrolase 1 (Homo sapiens) (UniProt O94782); test: Inhibitors of USP1/UAF1: Pilot qHTS (AID 504865); further: nearly all actives have a fitted effect of over 35% in size
Ubiquitin carboxyl-terminal hydrolase 1 (Homo sapiens), sequence (O94782 whole entry, looked up): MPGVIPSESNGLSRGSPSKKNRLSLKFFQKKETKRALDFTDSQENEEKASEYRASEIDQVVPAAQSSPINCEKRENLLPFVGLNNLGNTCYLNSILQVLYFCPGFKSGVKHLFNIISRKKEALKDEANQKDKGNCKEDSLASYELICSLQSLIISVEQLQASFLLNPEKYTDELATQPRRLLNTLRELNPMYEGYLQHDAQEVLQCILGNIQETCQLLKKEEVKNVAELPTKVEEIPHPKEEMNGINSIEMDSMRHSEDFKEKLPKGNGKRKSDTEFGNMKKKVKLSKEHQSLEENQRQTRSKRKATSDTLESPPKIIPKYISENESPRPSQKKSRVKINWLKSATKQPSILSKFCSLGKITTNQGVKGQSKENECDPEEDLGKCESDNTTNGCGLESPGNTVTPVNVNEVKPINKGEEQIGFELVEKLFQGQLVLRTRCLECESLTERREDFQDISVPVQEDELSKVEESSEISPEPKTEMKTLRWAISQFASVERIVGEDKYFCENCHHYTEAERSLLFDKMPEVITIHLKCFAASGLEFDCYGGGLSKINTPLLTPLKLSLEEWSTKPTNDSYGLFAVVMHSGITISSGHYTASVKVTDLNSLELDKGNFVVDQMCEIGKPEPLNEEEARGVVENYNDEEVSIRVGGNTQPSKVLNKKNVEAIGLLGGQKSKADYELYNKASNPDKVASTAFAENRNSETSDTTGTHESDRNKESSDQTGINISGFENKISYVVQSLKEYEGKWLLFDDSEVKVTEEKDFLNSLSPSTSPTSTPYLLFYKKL
Method in brief: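 USP1/UAF1 complex (1nM) preincubated with compound 15 min at room temperature, then Ub-Rho substrate (150nM final) added. Fluorescence read kinetically at 480/540 nm, 6 reads every 60 seconds. Buffer: 50mM HEPES pH 7.8, 0.5mM EDTA, 0.1 mg/ml BSA, 1mM TCEP, 0.01% Tween-20.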
Potency means the concentration at half of the fitted maximal effect.

Row | SMILES | Potency [1] | Potency [2]
1 | CCN(CC)CCOc1ccccc1C(=O)CCc1ccccc1 | inactive | inactive
2 | Cn1c(=O)c2[nH]c(Br)nc2n(C)c1=O | inactive | inactive
3 | Cc1nc(-c2ccc(Cl)cc2)oc1COC(C)(C)C(=O)O | inactive | inactive
4 | CCCCN=C(N)N=C(N)N | inactive | inactive
5 | Cc1ncc(CO)c(C=O)c1O | inactive | inactive
6 | C#C[C@]1(O)CC[C@H]2[C@@H]3CCc4cc(OC)ccc4[C@H]3CC[C@@]21C | inactive | inactive
7 | COP(=O)(OC)OC(c1ccc(Cl)cc1)P(=O)(OC)OC (stereo unspecified) | inactive | inactive
8 | Cc1cccc(C)c1NC(=O)c1ccccc1C(=O)O | inactive | inactive
9 | CCN(CC)CCOC(=O)C1(c2ccccc2)CCCC1 | inactive | inactive
10 | O=C(O)C(Cc1cc(I)c(O)c(I)c1)c1ccccc1 (stereo unspecified) | inactive | inactive
11 | CC(C)Nc1cccnc1N1CCN(C(=O)c2cc3cc(NS(C)(=O)=O)ccc3[nH]2)CC1 | inactive | inactive
12 | CC(=O)OC[C@H]1O[C@@H](n2ncc(=O)[nH]c2=O)[C@H](OC(C)=O)[C@@H]1OC(C)=O | inactive | inactive
13 | COc1cc(N)c(Cl)cc1C(=O)NC1CCN(Cc2ccccc2)CC1 | inactive | inactive
14 | CCOCCn1c(N2CCCN(C)CC2)nc2ccccc21 | inactive | inactive
15 | CCCCCCCCCCCCCC(=O)OC(C)C | inactive | inactive
16 | CN1CCc2cccc3c2[C@H]1Cc1ccc(O)c(O)c1-3 | 12.6 µM (active) | inactive
17 | COc1ccccc1N1CCN(CCCCNC(=O)c2ccc(-c3ccc(C(C)=O)cc3)cc2)CC1 | inactive | inactive
18 | CCc1oc2ccccc2c1C(=O)c1cc(Br)c(O)c(Br)c1 | inactive | 31.6 µM (active)
19 | COc1cc(C(=O)NCc2ccc(OCCN(C)C)cc2)cc(OC)c1OC | inactive | inactive
20 | COc1ccc2c(c1)c1c3n2CCN(C)C3=NCC1 | inactive | inactive
21 | CC(C)Cc1ccc(CC(=O)O)cc1 | inactive | inactive
22 | C#C[C@]1(O)CC[C@H]2[C@@H]3CCC4=Cc5oncc5C[C@]4(C)[C@H]3CC[C@@]21C | inactive | inactive
23 | C/C=C/c1ccc(O)c(OC)c1 | inactive | inactive
